Source: PubChem BioAssay AID651820 (National Center for Advancing Translational Sciences (NCATS), 2012)
Out of some 340,000 compounds screened, about 12,000 (3.5%) were called active. Not shown: some 18% with an inconclusive outcome. The sample as a whole holds a higher share of actives than the screen did. Values without a mark were called inactive. The call rests on the fitted dose curve; in most records, active means well fitted inhibition curve with a large enough effect; inconclusive means small, poorly fitted or top-dose-only effect, or another doubt; inactive means no such curve, though single readings can be large or run the other way. Non-standard residues stand in square brackets, D forms with d. Residues, ends and D or L forms follow the SMILES beside them. ξ: configuration not given here. Ac5c = NC1(C(=O)O)CCCC1; ξS = NC(CO)C(=O)O

assay: qHTS Assay for Inhibitors of Hepatitis C Virus (HCV); settings: Huh7.5.1 HCVcc-Cre infection, luciferase reporter, 44 h; series mostly up to 41.8 µM; activity change, negative = inhibition: at the top concentration
How it was run: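 Compounds are dispensed onto cells plated 4 h earlier at 1,000 per well, with HCVcc-Cre virus (about 0.5 moi) added next. Following 44 h of culture, luminescent signal is measured for 15 sec after 15 min with substrate at room temperature.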
On the % scale 0 is the no-effect control and ±100 the full control effect; potency means the concentration at half of the fitted maximal effect.

Row | Compound | activity change, negative = inhibition [%] | Potency
1 | COCCN(Cc1ccccc1)C(=O)Cc1ccc(S(=O)(=O)N2CCOCC2)s1 | 0.153 | –
2 | O=C1C=C(c2ccnc3cc(Cl)ccc23)C[C@@H](c2ccc3c(c2)OCO3)C1 | – | 3.16 µM (active)
3 | COc1cccc(/C=N/Nc2cc(C)nc(-c3ccccc3O)n2)c1O | – | 12.6 µM (active)
4 | CCOc1ccc(CCNC(=O)COC(=O)C2CCN(S(=O)(=O)c3ccccc3)CC2)cc1OCC | -13.1 | –
5 | COc1ccccc1/C=N/Nc1nc(C)c(C(C)=O)s1 | 10.5 | –
6 | COCCCNC(=O)CC1C[C@H](C(=O)N2CCCCC2)[C@@]2(CCc3ccccc3)c3[nH]c4ccccc4c3CCN2C1=O (some centres undefined) | 35.4 | –
7 | CCC(=O)Nc1ccc(C(=O)CSc2nnc(CNc3ccc(Cl)cc3)o2)cc1OC | – | 5.01 µM (active)
8 | CCN(C(=O)CSc1nnnn1-c1ccc(OC)cc1)C1CCS(=O)(=O)C1 (centres undefined) | 0.363 | –
9 | CC1CCN(Cc2nc(-c3ccc(Cl)cc3)no2)CC1 | 5.28 | –
10 | COc1ccccc1CNC(=O)COn1nnc2ccc(S(=O)(=O)N3CCOCC3)cc21 | -9.22 | –
11 | O=C(CSc1nc2cc3c(cc2c(=O)n1CCC1=CCCCC1)OCO3)NCc1ccco1 | 5.78 | –
12 | O=C1/C(=C/c2ccc3c(c2)OCO3)CCC/C1=C\c1ccc2c(c1)OCO2 | – | inactive
13 | Cc1cccc(NS(=O)(=O)c2ccc(C)c(C(=O)NCc3cccnc3)c2)c1 | 2.68 | –
14 | CN(Cc1ccccn1)Cc1nc(-c2ccc(Cl)cc2)no1 | -23.6 | –
15 | CC1(c2ccc(Cl)cc2Cl)NC(=O)N(CC(=O)Nc2cccnc2Cl)C1=O (centres undefined) | 0.453 | –
16 | COc1ccc(-c2nnc(SC(C)C(=O)NC3CC3)o2)cc1 (centres undefined) | 4.88 | –
17 | CS(=O)(=O)c1ccc(C(=O)NNC(=O)c2cccs2)cc1 | 16.1 | –
18 | CCCCCN1CC(O)=C(c2ccccc2)C1=N | 3.98 | –
19 | C=CCN1C=C(C(=O)c2ccccc2)C(=O)CC1 | 39 | –
20 | O=C(COC(=O)c1cccnc1Cl)Nc1ccc(S(=O)(=O)N2CCOCC2)cc1 | 3.66 | –
21 | O=C(c1ccncc1)N1CCN(S(=O)(=O)c2cc(C(F)(F)F)cc(C(F)(F)F)c2)CC1 | -2.48 | –
22 | O=C(O)c1ccccc1/C=N/Nc1ccc(S(=O)(=O)Nc2ccc(Cl)cc2)cc1[N+](=O)[O-] | -0.15 | –
23 | O=C(Nc1ncccc1O)c1ccc(C(=O)c2ccccc2)cc1 | 8.38 | –
24 | Oc1ccc(CN2CCN(c3ncccn3)CC2)cc1 | 7.41 | –
25 | Cc1cc(O)c(Sc2ccccc2)c(=O)o1 | 4.91 | –
26 | COc1ccc(C(=O)N2CC3(C)CC2CC(C)(C)C3)cc1OC (centres undefined) | -1.53 | –

Row | Compound | activity change, negative = inhibition [%] | Potency
27 | O=C(c1cn(-c2ccccc2)nc1-c1cccnc1)N1CCN(S(=O)(=O)c2ccccc2F)CC1 | -0.254 | –
28 | CCOc1ccc(N2CC(C(=O)NCCN3C(=O)S/C(=C\c4cccnc4)C3=O)CC2=O)cc1 (centres undefined) | -16.4 | –
29 | CC(C)(C)Nc1nc(-c2ccccn2)nc2ccccc12 | – | 4.47 µM (active)
30 | O=C(CSc1nc2ccc(Nc3nc(N4CCOCC4)nc(N4CCOCC4)n3)cc2s1)NCc1ccco1 | – | 5.01 µM (active)
31 | C=CCn1c(SCC(=O)NCCCO)nc2sc3c(c2c1=O)CCC3 | -6.08 | –
32 | CCOc1cc(-c2cc(-c3ccc(NC(C)=O)cc3)nc(N)c2C#N)ccc1O | – | 11.2 µM (active)
33 | COc1ccccc1/C=N\Nc1cc(C)nc(-n2nc(C)cc2C)n1 | – | 3.16 µM (active)
34 | CCOC(=O)CSc1nnc(CNc2ccc(F)cc2)o1 | 2.35 | –
35 | Cc1nc(Cl)cc(N/N=C/c2ccccc2)n1 | -18.1 | –
36 | C#CCOCCOCCOCCNc1nc(N2CCN(C(=O)[C@H](CCCN=C(N)N)n3cc(C(N)[C@@H](C)CC)nn3)CC2)nc(N2CCN(C(=O)[C@H](CO)n3cc([C@@H](N)C(C)C)nn3)CC2)n1 (some centres undefined) | -18.2 | –
37 | Cc1cc(OCCCC(=O)NCCN2C(=O)S/C(=C\c3cccnc3)C2=O)ccc1Cl | – | 10 µM (active)
38 | O=C(CSc1c2c(nc3ccc(Cl)cc13)CCCC2)NCc1ccco1 | -25.9 | –
39 | N#Cc1ccccc1S(=O)(=O)N1CCN(Cc2c(O)ccc3ccccc23)CC1 | -0.899 | –
40 | COC(=O)C1=C(c2cccc(OCc3ccccc3)c2)C[C@@H]2CC[C@H]1N2C(=O)NNCc1ccccc1 | -21.4 | –
41 | c1ccc(-c2noc(-c3cccs3)n2)nc1 | 12.5 | –
42 | CC1(C)CC2CC(C)(CN2c2ncnc3ccc(Br)cc23)C1 (centres undefined) | – | 10 µM (active)
43 | Cc1nc2ccccc2c(C(=O)O)c1-c1ccccn1 | 9.5 | –
44 | N#Cc1ccccc1S(=O)(=O)N1CCN(C(=O)c2cc(-c3ccccc3)nn2-c2ccccc2)CC1 | – | 11.2 µM (active)
45 | COc1ccc(S(=O)(=O)N2CCN(CC(=O)N3CCOCC3)CC2)cc1OC | 1.25 | –
46 | COC(=O)C1=C(c2ccccc2OCc2ccccc2)C[C@@H]2CC[C@H]1N2C(=O)NCc1ccc(OC)cc1 | – | 11.2 µM (active)
47 | COc1ccc(OCC(O)CNCCNc2nccc(C(F)(F)F)n2)cc1 (centres undefined) | 28.7 | –
48 | COc1ccc2c(c1)O/C(=C\c1ccccc1O)C2=O | 2.33 | –
49 | Cc1ccc(CNC(=O)COC(=O)C2CCC2)cc1 | 15.2 | –
50 | COc1ccc(/C=N/NC(=O)c2cccc(C(F)(F)F)c2)cc1 | 17.5 | –
51 | CCN1CC(CN(C)Cc2nc(-c3ccc(Cl)cc3)no2)CC1=O (centres undefined) | – | 11.2 µM (active)
52 | COc1cccc(/C=N\NC(=O)C2=NNC(=O)C2C)c1O (centres undefined) | 15.1 | –

Row | Compound | activity change, negative = inhibition [%] | Potency
53 | NC1=NOC(=O)C1C1CCCCC1 (centres undefined) | -2.58 | –
54 | O=C1C=C(c2cccc(Cl)c2)C[C@@H](c2ccc(F)cc2)C1 | -5.95 | –
55 | Cc1ccc2c(O)c(Cc3ccccc3)c(=O)[nH]c2n1 | 7 | –
56 | Oc1c(CN2CCN(c3ccc(F)cc3)CC2)cc(Cl)c2cccnc12 | – | 3.55 µM (active)
57 | O=C1C=C(c2cccc(Cl)c2O)C[C@@H](c2ccc(F)cc2)C1 | -2.53 | –
58 | CC(=O)c1cccc(CN2CCC(CO)(Cc3ccccc3)CC2)c1 | -1.38 | –
59 | CN1CCN(CCCCOc2cccc3ccccc23)CC1 | – | 10 µM (active)
60 | Cc1cc(C)c(C=NNc2nc3c([nH]2)c(=O)n(C)c(=O)n3C)c(C)c1 | -8.43 | –
61 | O=C(/C=C/c1ccco1)Nc1cccc(-c2nc3ccccc3[nH]2)c1 | -7.35 | –
62 | CCN1CCN(CCCCOc2ccccc2F)CC1 | -5.52 | –
63 | c1ccc2cc(CCCc3cc4ccccc4cn3)ncc2c1 | -5.19 | –
64 | CCOC(=O)C(CO)NC(=O)C1(NC(C)=O)CCCC1 (centres undefined) (Ac-[Ac5c]-[ξS]-OEt) | 10.5 | –
65 | CC(C)(C)CC(C)(C)NCC(O)COCCOc1ccc(Br)cc1 (centres undefined) | – | 6.31 µM (active)
66 | C=C(C)Cn1c(SCC(=O)NCc2ccco2)nc2sc3c(c2c1=O)CCC3 | – | 8.91 µM (active)
67 | COc1ccc([C@H]2CC(=O)C=C(/C=C/c3ccccc3)C2)cc1 | 1.94 | –
68 | COc1ccc2[nH]c3c(c2c1)CCN1C(=O)C(CC(=O)NCCCN(C)C)C[C@H](C(=O)N2CCOCC2)[C@@]31CCC1CCCC1 (some centres undefined) | -0.0933 | –
69 | N#CC1(NC(=O)COC(=O)Cc2n[nH]c(=O)c3ccccc23)CCCCC1 | 12.1 | –
70 | O=C(COC(=O)COc1cccc(F)c1)NCC1CCCCC1 | 28.3 | –
71 | COC(=O)C1=C(c2ccc(F)cc2OCc2ccccc2)C[C@@H]2CC[C@H]1N2C(=O)NCc1ccc2[nH]ccc2c1 | -27.8 | –
72 | COc1ccccc1C(=O)N1CC2(C)CC1CC(C)(C)C2 (centres undefined) | -12.3 | –
73 | CCCCCNC(=O)Cc1ccc(OC)cc1 | 14.6 | –
74 | COc1ccccc1OCCCCCCN1CCN(C)CC1 | -18.9 | –
75 | COc1ccc(/C=N/NC(=O)c2cc(-c3cccc(C)c3)nc3ccccc23)cc1O | -28.4 | –
76 | Cc1nn(C)cc1/C=C1\CCC/C(=C\c2cn(C)nc2C)C1=O | – | 10 µM (active)
77 | O=C(Nc1cccc(Br)c1)C1CC(=O)N(C2CCCC2)C1 (centres undefined) | 4.1 | –
78 | O=C(Nc1ccon1)c1nc[nH]c1C(=O)NCc1ccccc1 | -2.4 | –

Row | Compound | activity change, negative = inhibition [%] | Potency
79 | C=CCn1c(CSc2nc3ccccc3s2)nnc1SCC(=O)NCc1ccco1 | – | inactive
80 | CCCCCCCCCCCCn1ccc(=N)cc1 | – | 0.501 µM (active)
81 | O=C(/C=C/c1ccco1)Nc1ccc(Oc2ccccc2)cc1 | – | 14.1 µM (active)
82 | COc1cc2cc(C(=O)N/N=C/c3cccc(OC)c3OC)[nH]c2cc1OC | -14.6 | –
83 | CCOC(=O)c1ccccc1NC(=O)CSc1nc2c(sc(=S)n2CC)c(=O)[nH]1 | 18.2 | –
84 | OCC1(CCc2ccccc2)CCN(Cc2ccc3nsnc3c2)CC1 | 6.6 | –
85 | O=C(NCCN1C(=O)S/C(=C\c2cccnc2)C1=O)c1cccc(OC(F)F)c1 | 1.89 | –
86 | CCn1cc(/C=C2/SC(=S)NC2=O)c(C)n1 | -23.4 | –
87 | COc1ccccc1CNC(=O)COC(=O)c1sc(C)nc1C | 8.83 | –
88 | COc1cc(C(=O)NCc2nnc(SCC(=O)c3ccc(Cl)cc3)o2)cc(OC)c1OC | -20.9 | –
89 | CC(Oc1ccc(Br)cc1)C(=O)NC1CCCCCC1 (centres undefined) | -2.46 | –
90 | CCOc1cc(-c2cc(-c3ccc(OC)cc3)nc(N)c2C#N)ccc1O | -24.5 | –
91 | CCOc1ccc2[nH]c(C(=O)N/N=C/c3cccc(OC)c3OC)cc2c1 | – | 12.6 µM (active)
92 | O=C(N=C1SC2CS(=O)(=O)CC2N1c1ccccc1)c1ccccc1 (centres undefined) | 4.87 | –
93 | CC(Oc1cccc(Cl)c1)C(=O)Nc1ccc(S(=O)(=O)Nc2ncccn2)cc1 (centres undefined) | 14.9 | –
94 | Cc1nc(-c2ccc(F)cc2)c(CC(=O)N(C)CC(=O)Nc2c(C)cccc2C)s1 | 5.17 | –
95 | Cc1nnc(NC(=O)/C=C/c2ccco2)s1 | 13 | –
96 | N#CC1=C(N)Oc2cc(N)ccc2C1c1ccccc1 (centres undefined) | -25.3 | –
97 | Oc1cc2c(cc1CN1CCN(c3ccccc3)CC1)OCO2 | -1.36 | –
98 | O=C(COC(=O)c1cccnc1Cl)NC12CC3CC(CC(C3)C1)C2 | 15 | –
99 | COc1ccc(OC)c(S(=O)(=O)Nc2c(C)nn(C)c2C)c1 | 1.56 | –
100 | COc1cccc(/C=N/Nc2ccc(S(=O)(=O)Nc3ccccc3C(=O)O)cc2[N+](=O)[O-])c1O | 15.6 | –
101 | Cc1cccc(-c2ncc(CN3CCC(CO)(CCCc4ccccc4)CC3)cn2)c1 | – | 10 µM (active)
102 | CC(=O)Nc1ccc(-c2cn3cccnc3n2)cc1 | 7.55 | –
103 | Nc1nnc(SCC(=O)NCC(=O)Nc2ccc(F)c(F)c2F)s1 | -23.5 | –
104 | Cc1nn(-c2ncccn2)c2c1C(=O)CC(C)(C)C2Br (centres undefined) | -27.1 | –
